High-throughput results: PubChem, National Center for Advancing Translational Sciences (NCATS)
Tb PYK inh: blocks Trypanosoma brucei pyruvate kinase; TbPYK enzyme, Kinase-Glo Plus ATP luminescence, 45 min; 410,000 compounds, 0.12% hits; Q57TT1; Potency, µM (highest dose often 76.8 µM), without a hit: at the highest dose activity, negative = inhibition, hits mostly inhibitors; note: potency is the fitted concentration of half-maximal effect; % is set by controls: 0 for no effect and ±100 for the full control effect; nearly all actives have a fitted effect of over 50% in size
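In this concentration-response screen, enzyme-free wells defined baseline while DMSO plates tracked drift. Each reaction combined TbPYK, substrate, compound and 130 uM ADP for 45 min at room temperature. Kinase-Glo Plus luminescence gave the signal.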
RE007 growth inh: less growth of the S. pombe RE007 Vpr strain; Potency, µM (top dose mostly 92.2 µM), inactives show at the highest dose activity change, negative = less growth, usual class: inhibitors; 360,000 compounds, 0.21% hits; S. pombe RE007 Vpr strain, BacTiter-Glo ATP luminescence, 24 h; active = well fitted falling curve with a large enough effect; inconclusive = small, poorly fitted or top-dose-only effect; inactive = no such curve, though single readings can be large or run the other way; note: potency is the fitted concentration of half-maximal effect; % is set by controls: 0 for no effect and ±100 for the full control effect; nearly all actives have a fitted effect of over 50% in size
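Fission yeast RE007 carrying one integrated HIV-1 vpr copy, seeded at OD 0.01 in PMG+AL medium with 23 nL pinned compound. Grown 24 h at 30 degrees; viability read by BacTiter-Glo luminescence after 5 min.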
FBPA Giardia inh: blocks Giardia fructose-bisphosphate aldolase activity; A8B2U2; purified Giardia FBPA; Potency, µM (top dose mostly 59.6 µM), without a hit: at the top dose activity, negative = inhibition, actives largely listed as inhibitors; 290,000 compounds, 0.71% hits; note: potency is the fitted concentration of half-maximal effect; % is set by controls: 0 for no effect and ±100 for the full control effect; nearly all actives have a fitted effect of over 55% in size
Target sequence (A8B2U2 whole entry, looked up): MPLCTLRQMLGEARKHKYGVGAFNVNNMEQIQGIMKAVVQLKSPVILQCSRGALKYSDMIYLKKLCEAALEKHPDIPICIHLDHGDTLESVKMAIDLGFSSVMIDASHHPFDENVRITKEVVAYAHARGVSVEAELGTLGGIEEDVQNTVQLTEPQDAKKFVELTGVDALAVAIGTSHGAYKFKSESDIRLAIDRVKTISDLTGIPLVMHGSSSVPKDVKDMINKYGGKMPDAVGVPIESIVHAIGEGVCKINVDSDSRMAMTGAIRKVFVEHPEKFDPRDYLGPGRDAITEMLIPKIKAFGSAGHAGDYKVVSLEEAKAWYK
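Giardia FBPA (40 nM reagent) was preincubated 10 min at RT with compound (up to 57.5 uM final), then substrate plus GAPDH/TPI/NAD/arsenate coupling system with diaphorase/resazurin was added; resorufin fluorescence (525/598 nm) was read after 20 min.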
Cycloheximide cs: counter-screen hit for Shiga toxin inhibitors, cycloheximide | cell reporter, cycloheximide protein synthesis inhibition counterscreen | 300,000 compounds, 12% hits | max response, %; in the data active = max response mostly above about 13%, no sharp cut-off; inactive = mostly below about 14%; note: read at 38.3 µM for the half of the compounds with a filed dose; 0% is about no effect
Shiga inhibitor: inhibitors of Shiga toxin in Vero cells. Vero cells, Shiga toxin protein synthesis inhibition reporter. inhibition, % at 38.7 µM. 290,000 compounds, 9.2% hits. AID 2315; in the data active = inhibition mostly above about 28%, no sharp cut-off; inactive = mostly below about 43%; note: 0% is about no effect
LmPK inhibitor: inhibitors of Leishmania mexicana pyruvate kinase. Q27686. Potency, µM (series often up to 57.5 µM), for the others: top-dose activity change, negative = inhibition, usual class: inhibitors. 290,000 compounds, 0.37% hits. purified LmPK, Kinase-Glo ATP luminescence, 1 h. AID 1721; note: potency is the fitted concentration of half-maximal effect; % is set by controls: 0 for no effect and ±100 for the full control effect
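0.1 nM LmPK, 0.5 mM PEP, 0.1 mM ADP; 50 mM imidazole pH 7.2, 7 mM MgCl2, 50 mM KCl; 1 h RT. Kinase-Glo luminescence readout, normalized to no-enzyme (full inhibition) and uninhibited wells.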
* = called active by the depositor; ? = inconclusive; . = not tested or not shown; + = active, no number; [ ] = remark or other dose. Many of the other results were omitted from the sample, so hits are more common in it than they were. Unless noted, calls come from the whole dose curve; as a rule, active = well fitted curve in the direction sought with a large enough effect; inconclusive = small, poorly fitted or top-dose-only effect, or another doubt; inactive = no such curve, though single readings can be large; an effect the other way counts as inactive or inconclusive.

SMILES | Tb PYK inh | RE007 growth inh | FBPA Giardia inh | Cycloheximide cs | Shiga inhibitor | LmPK inhibitor
CC1=C/C(=C\c2ccc(Br)o2)C(=O)O1 | -21% | 12% | -4% | 0 | -6 | 9%
CCOc1ccc(NC(=O)CN2C(=O)C3CC=CCC3C2=O)cc1 (centres undefined) | 7% | -5% | -7% | 27* | 62 | -1%
O=C(CCNc1cc(Cl)cc(Cl)c1)c1cccs1 | 0% | -24% | -6% | 18* | 43 | 2%
Cc1ccc(-c2nc(N3CCN(C)CC3)c3ccccc3n2)cc1 | -4% | -8% | -2% | 12* | 11 | 0%
COc1ccc(-c2nc3cnc(OC)nc3n(C3CC3)c2=O)cc1 | 7% | . | 4% | . | . | .
c1nnc(NC2=NCCCCC2)s1 | 0% | -10% | -2% | 22* | 32 | -3%
C=CCN=c1scc(-c2ccccc2)n1/N=C/c1ccccn1 | -1% | ? | -9% | 20* | + | 2%
O=S(=O)(NCCSc1nnnn1-c1ccccc1)c1cccs1 | 4% | 0% | 1% | 33* | 43* | -2%
CCCCN(C)CCNC(=O)c1ccc2c(c1)NC(=O)CN2 | 2% | . | . | . | . | .
CC1CCCN(Cc2c(O)ccc3c(=O)c(-c4nc5ccccc5s4)c(N)oc23)C1 (centres undefined) | 1% | 5% | -5% | 5 | 10 | -1%
Cc1nn2cc(-c3ccc(OC(C)C)cc3)nc2s1 | -13% | . | . | . | . | .
CCc1cc2c(=O)c(-c3ccc4c(c3)OCCO4)coc2cc1OS(C)(=O)=O | -3% | 14% | -9% | 42* | 79* | -2%
COc1ccc(-c2noc(-c3ccco3)n2)cc1OC | -1% | -18% | 0% | 43* | 139* | -23%
O=C(N/N=C/C1CC=CCC1)c1ccccc1O (centres undefined) | -14% | -17% | -11% | 29* | 39* | -5%
O=C(Nc1ccccc1)c1ccc(-c2ccc(Br)cc2)o1 | 7% | ? | -6% | 38* | 54* | 0%
CCOc1ccc(NC(=O)CSc2nnc(-c3ccncc3)n2-c2ccccc2)cc1 | 3% | . | . | . | . | .
COc1ccc(CNC(=O)COC(=O)c2ccc3ccccc3n2)cc1 | -3% | 33% | . | . | . | .
COc1cccc(/C=C/C(=O)Nc2ccc3c(c2)OCCO3)c1OC | 2% | -13% | -16% | 27* | 88* | -24%
CCCCCOC(=O)CSc1ncnc2c1sc1nc(N3CCOCC3)c3c(c12)CCCC3 | -5% | . | . | . | . | .
Cc1cc(N2CCCCC2)nc2ccc(NC(=O)/C=C/c3ccc(OCCC(C)C)cc3)cc12 | 2% | . | . | . | . | .
COc1cccc(CNC(=O)Cc2ccc(NC(=O)N3CCCCc4ccccc43)cc2)c1OC | -3% | . | . | . | . | .
COc1cccc(NC(=O)Cn2cc(C(=O)C3CCCCC3)c3ccccc32)c1 | 4% | . | . | . | . | .
N#C/C(=C/c1ccccc1)c1nn(CCO)c(N)c1C#N | -1% | 7% | 3% | 27* | 27* | -2%
COc1ccc(/C=C/C(=O)N2CCCc3ccccc32)cc1 | -8% | 3% | 1% | 52* | 74* | 0%
CC(=O)N1CCN(C)CC1 | . | . | -7% | . | . | .
SMILES | Tb PYK inh | RE007 growth inh | FBPA Giardia inh | Cycloheximide cs | Shiga inhibitor | LmPK inhibitor
CCCCCCCCCCCCCCCCCC(=O)OC(CC(=O)O)C[N+](C)(C)C (centres undefined) | . | . | 0% | . | . | .
O=S(=O)(Cc1nc2ccccc2s1)c1ccccc1 | -4% | 2% | -5% | 27* | 52* | -14%
Cc1cccc(C)c1OCc1cc(C(=O)N2CCN(c3ccccn3)CC2)no1 | -3% | -17% | . | 44* | 46* | -11%
C=CCn1c(SCC(=O)NCC)nnc1-c1cc2c(s1)CCC(CC)C2 (centres undefined) | 3% | 11% | 8% | 42* | 94* | 3%
COc1cccc(-c2csc(N3CCN(C(=S)Nc4cccc(C)c4)CC3)n2)c1 | -1% | 5% | -12% | 18* | 41 | 0%
Fc1ccccc1OCCCCCCN1CCCC1 | 0% | -12% | -10% | 17* | 42 | 4%
CC(C)C(=O)Nc1cccc(C(=O)Nc2nccs2)c1 | -2% | 5% | -1% | 15* | 38 | -1%
CCOc1ccc(C(=O)Nc2cc(-c3nc4ccccc4[nH]3)ccc2C)cc1[N+](=O)[O-] | 3% | -2% | -7% | 13 | 27 | 2%
c1ccn(-c2ccc(-c3ccn[nH]3)cc2)c1 | -3% | ? | 0% | 37* | 91* | -5%
O=c1[nH]nc(SCCS(=O)(=O)c2ccc(F)cc2)n1-c1ccc2c(c1)OCCO2 | -9% | 2% | 3% | 2 | 1 | 1%
CCC(O)C1CCN(C(=O)c2cc(COc3ccc(F)cc3F)on2)CC1 (centres undefined) | -9% | -15% | . | 17 | 17 | 0%
COc1ccc(CNC(=O)c2ccc(C)cc2)cc1 | . | . | 0% | 24 | 39* | .
O=C1CC(O)(C(F)F)Oc2ccc3ccccc3c21 (centres undefined) | 6% | -16% | -7% | 9 | 11 | -3%
COc1ccccc1N1CCN(C(=O)CN2C(=O)C3CCCCC3C2=O)CC1 (centres undefined) | 0% | 6% | -4% | 28* | 77* | -6%
CN(C)c1ccc(/C=N/Nc2cccc(C(=O)O)c2)cc1 | -13% | 20% | -22% | 68* | 198* | 0%
O=C(Cn1c(SCc2cccc(F)c2)nc2cccnc21)Nc1ccc(F)c(Cl)c1 | 3% | . | . | . | . | .
Cc1ccc2c(=O)cc(C(=O)Nc3ccc(S(=O)(=O)Nc4onc(C)c4C)cc3)oc2c1C | -2% | . | . | . | . | .
CC1CCN(S(=O)(=O)c2ccc3c(c2)CCN3)CC1 | 4% | . | . | . | . | .
Cc1ccc(S(=O)(=O)N2CCOCC2)cc1C(=O)OCC(=O)c1ccc(Br)cc1 | 5% | 12% | . | . | . | .
COC(=O)N1CCC2(CC1)CCN(c1cccc(-c3ccccc3)c1)CC2 | -4% | . | 0% | . | . | .
CCCCN(C)C(=O)c1ccc2c(c1)N(Cc1ccc(F)cc1)C(=O)c1ccccc1S2(=O)=O | 0% | . | . | . | . | .
CC#CCN1c2ccccc2[C@]23C[C@@H](C(=O)OC)N(S(=O)(=O)CCCC)C2=NC(C(=O)OC)=C(C(=O)OC)[C@H]13 | . | . | 1%[12.9 µM] | . | . | 0%[11.5 µM]
Cc1nn(-c2ccccc2)c(=S)c2ccccc12 | 5% | -6% | 3% | 20* | 60* | 2%
COc1ccc(CNC(=O)C2CCCN(S(=O)(=O)c3ccc4c(ccn4C)c3)C2)c(OC)c1 (centres undefined) | -1% | . | . | . | . | .
CCOC(=O)C1CCN(C(=S)Nc2cccc(C)c2)CC1 | -4% | 9% | -8% | 8 | -8 | 1%
Cc1cc(C)c(C(=O)Nc2ccc3c(c2)OCCO3)c(C)c1 | -2% | -7% | . | . | . | .
CSCc1ccc(C(=O)NCc2ccccc2)cc1 | 1% | 4% | 0% | 31* | 27 | 0%
CCOC(=O)C1C(=O)C=C(c2ccc(C)cc2)CC1c1ccco1 (centres undefined) | 4% | -20% | 0% | 21* | 54* | -1%
